Assay outcomes: PubChem, National Center for Advancing Translational Sciences (NCATS)
Shown are actives, neighbours in structure and some others; about 6.1% of the full set was active somewhere.
D1 antagonist = human D1 dopamine receptor antagonism. activity change, negative = inhibition, % at 10 µM. AID 504652. 360,000 compounds, 3.2% hits. HEK293 TREx D1 cells, calcium flux, dopamine EC80; hits give low values; in the data active = activity change below about -30%; note: % is set by controls: 0 for no effect and ±100 for the full control effect
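Allosteric or orthosteric antagonism assessed as attenuation of the calcium response to EC80 dopamine, added 180 s after compound, in induced HEK293 Trex D1 cells loaded with no-wash calcium dye.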
D1 agonist = activates the human D1 dopamine receptor; P21728; HEK293 T-REx D1 cells, calcium flux, agonist mode; activation, % at 2 µM; 360,000 compounds, 1% hits; AID 504660; in the data active = activation above about 30%; note: 0% is about no effect
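Inducible HEK293 T-REx D1 cells, force-coupled to calcium signalling, were plated at 4000 cells/well with tetracycline and held overnight at 30 C. After no-wash calcium dye loading, compound-evoked calcium rise over 180 s flagged agonists.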
D3 antag = blocks the human D3 dopamine receptor. max response, negative = inhibition, %. P35462. D3R cells, DiscoveRx beta-arrestin luminescence, antagonist mode; hits give low values. 360,000 compounds, 2.5% hits; in the data active = max response below about -50%; inconclusive = no clear call, values can overlap the other calls; note: % is set by controls: 0 for no effect and ±100 for the full control effect
Target sequence (P35462 whole entry, looked up): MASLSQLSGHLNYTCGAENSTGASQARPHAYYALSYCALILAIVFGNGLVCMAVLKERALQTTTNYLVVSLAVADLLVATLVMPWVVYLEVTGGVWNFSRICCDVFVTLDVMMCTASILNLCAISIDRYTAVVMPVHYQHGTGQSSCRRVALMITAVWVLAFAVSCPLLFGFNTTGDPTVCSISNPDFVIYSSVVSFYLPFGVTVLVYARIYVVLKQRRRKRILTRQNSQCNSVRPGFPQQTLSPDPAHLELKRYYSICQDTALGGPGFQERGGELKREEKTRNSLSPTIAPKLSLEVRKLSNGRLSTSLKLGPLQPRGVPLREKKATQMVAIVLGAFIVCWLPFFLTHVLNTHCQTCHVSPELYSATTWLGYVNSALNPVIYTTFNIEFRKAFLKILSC
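Cells plated overnight at 1500 cells/well, then exposed to library compounds with dopamine controls for 90 minutes at 37 degrees C. DiscoveRx reagent added for 30–60 minutes at room temperature; luminescence read, quantitative HTS format.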
D3 ag = agonists of human D3 dopamine receptor | D3R DiscoveRx beta-arrestin cells, luminescence, 90 min | max activation, % | 410,000 compounds, 0.58% hits; in the data active = max activation above about 30%; note: 0% is about no effect
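Agonist-mode cell screen: cells plated at 1500/well and incubated overnight at 37 °C, then exposed to library compounds for 90 min at 37 °C. Detection reagent was added for 30–60 min at room temperature, and luminescence was read.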
D1 PAM = potentiators of human D1 dopamine receptor | potentiation, % at 10 µM | P21728 | AID 504651 | 360,000 compounds, 0.036% hits | HEK293 TREx D1 cells, calcium flux, dopamine EC20 potentiation; in the data active = potentiation above about 30%; note: 0% is about no effect
* = called active by the depositor; ? = inconclusive; / = no result shown.

SMILES	D1 antagonist	D1 agonist	D3 antag	D3 ag	D1 PAM
COc1ccc(NC(=O)c2cc(C3CC3)nc3c2c(C)nn3-c2ccc(C)cc2)cc1OC	1	3	/	0	0
CC1=C(C(=O)Nc2ccccc2)C(c2ccncc2)n2nc(SCc3ccccc3Cl)nc2N1 (stereo unspecified)	4	7	/	9	1
O=C(NCCN1CCOCC1)c1cc2sccc2n1Cc1ccc(Cl)cc1	-18	2	-96*	-34	-3
CC(C)(C)n1nc2c(c1NC(=O)Cc1cccs1)CSC2	-81*	2	/	/	/
O=S(=O)(NC1CCCC(NS(=O)(=O)c2c(F)cccc2F)C1)c1ccc2c(c1)OCCO2 (stereo unspecified)	-6	0	/	/	-2
CN(C)c1ccc2nc3ccc(=[N+](C)C)cc-3sc2c1	-8	-1	-60*	-21	-7
Cc1ccc(-c2cc3ccccc3nc2N)cc1	-98*	6	18	1	-27
COc1cccc(NC(CNS(=O)(=O)c2ccc(Cl)cc2)c2ccccc2)c1 (stereo unspecified)	-34*	9	/	-1	-3
Cc1c(C(=O)Nc2nnc(C(F)(F)F)s2)oc2ccccc12	-38*	10	32	1	0
Fc1ccc(Nc2ncnc3c2nc2n3CCCCC2)c(F)c1	-7	0	/	8	-1
COc1ccccc1/C=C/c1nc(C#N)c(N2CCCCCC2)o1	17	4	/	-14	5
CCN1CCN(S(=O)(=O)c2ccc(OC)c(NC(=O)c3ccccc3)c2)CC1	-48*	3	1	-22	0
COc1cccc(/C=N/n2c(SC)nnc2-c2ccccc2)c1O	-1	30*	-8	-7	-2
Cc1ccc(C)c(N2CCN(S(=O)(=O)c3ccc4c(c3)CCN4C(=O)CCC(=O)O)CC2)c1	-34*	1	8	-10	/
Cc1cc2c(s1)c1cnn(Cc3cc(C(F)(F)F)cc(Cl)c3F)c(=O)c1n2C	-35*	6	/	/	-5
Cc1ccc(S(=O)(=O)N(C)CCCC(=O)Nc2ccc(C)cc2C)cc1	-52*	18	11	16	-2
COc1cc([N+](=O)[O-])cc(/C=N/NC(=O)c2cc(C)nc3ccccc23)c1O	-8	1	-56*	-19	-8
Cc1ccc(NC(=O)CN2C(=O)COc3ccc(S(=O)(=O)N4CCCCCC4)cc32)c(C)c1	-1	3	/	0	-2
Cc1ccc(Nc2nc(Cl)nc(NC(C)(C)C)n2)cc1	-37*	11	65	-3	-1
COc1ccc(C)c2sc(N(CCN(C)C)C(=O)/C=C/c3cccs3)nc12	-4	12	-55*	-18	-3
Nc1nnc(SCC(=O)OCC(=O)c2ccccc2)s1	3	3	-20	7	-7
CC(CCc1ccc(O)cc1)NCCc1ccc(O)c(O)c1 (stereo unspecified)	/	/	8	108*	/
CC1=C(c2ccc(C(C)C)cc2)S(=O)(=O)NC1=NCCCN1CCN(c2ccccc2F)CC1	-6	-2	/	0	3
COC(=O)CC1Oc2ccc(Cl)cc2-n2cc(-c3ccc(C)cc3)nc21 (stereo unspecified)	-2	2	/	-15	-4
CN(c1ccccc1)S(=O)(=O)c1cccc(NC(=O)c2cc(=O)c3ccccc3o2)c1	-34*	4	123	17	-6
SMILES	D1 antagonist	D1 agonist	D3 antag	D3 ag	D1 PAM
Cc1ccccc1NC1=C(Cl)C(=O)N(C2CCCCC2)C1=O	10	6	-20	-8	3
CCN(CC)S(=O)(=O)c1ccc2c(c1)N(CC(=O)N1CCN(c3cccc(Cl)c3)CC1)C(=O)CO2	-7	5	/	-3	4
CCCCCCCCCCCCCCCCCCNC(=O)OC1CCN(C(=O)OC[C@H](COC(=O)N(Cc2cccc[n+]2CC)C(=O)c2ccccc2OC)OC)CC1	/	/	/	-23	/
COC(=O)c1scc(S(=O)(=O)c2ccccc2)c1N	5	5	-9	-2	1
CCc1nn2c(-c3ccccc3OC)ccnc2c1-c1ccccc1	-6	4	/	3	-5
Cc1ccc(NC(=O)COC(=O)Cc2c[nH]c3ccccc23)cc1C	-75*	1	11	-1	-4
O=S(=O)(Nc1ccccc1)c1ccc(Oc2ncc(C(F)(F)F)cc2Cl)cc1	-3	32*	-63*	-1	-2
Cc1oc(-c2ccccc2F)nc1CN1CCC(C(=O)NCCC2=CCCCC2)CC1	-3	8	-57*	-2	-6
CN(CC(=O)Nc1cccc(F)c1)C(=O)c1ccc(COc2ccccc2)cc1	1	12	-18	-5	-2
Nc1nnc(SCC(=O)OCC(=O)c2ccccc2Br)s1	-3	1	-58*	-27	4
Cc1ccc(C)c(N2CCN(Cc3nnc(-c4ccc5c(c4)OCO5)o3)CC2)c1	-15	4	/	-6	-4
CN1CCN(C(=O)C(=O)Nc2c3c(nn2-c2cccc(Cl)c2)CSC3)CC1	/	2	/	15	2
CCOC(=O)CN1C(=O)NC2(CCCc3ccccc32)C1=O (stereo unspecified)	-5	2	-68*	-15	1
CCc1ccccc1NS(=O)(=O)c1ccc2c(c1)CCCN2C(=O)C1CCC1	-16	8	/	-11	-4
Cc1ccc(-c2ccc(/C=N/n3cnnc3)o2)cc1Cl	-8	0	19	-7	-6
Cc1cc(C)cc(NC(=O)CCCn2c(=O)c3cccn3c3ccccc32)c1	-71*	5	/	5	-5
O=C(Nc1nc(-c2ccc(S(=O)(=O)N3CCCC3)cc2)cs1)c1ccco1	-10	-2	4	-4	4
COc1ccc(-n2nc3ccc(NC(=O)c4c(OC)cccc4OC)cc3n2)cc1	-8	7	/	0	-4
CN(CC(=O)Nc1ccc(Cl)c(C(F)(F)F)c1)C(=O)c1cccs1	-51*	12	7	-3	-10
CCCCNC(=S)N/N=C1\C(=O)c2cccc3cccc1c23	4	2	22	-5	11
Cc1c(NS(=O)(=O)c2ccc3c(c2)CCN3C(=O)C2CC2)c(=O)n(-c2ccccc2)n1C	-35*	0	14	3	-2
CCOc1ccc(C(=O)Nc2c(C(=O)c3ccc(OC)cc3)oc3ccccc23)cc1	-5	0	/	-1	-2
COc1ccc(NC2=C(C(C)=O)C(c3ccc(OC)c(OC)c3)C(C(C)=O)C(C)(O)C2)cc1 (stereo unspecified)	-86*	0	-3	0	5
CCCN(CCC(=O)Nc1cc(OC)cc(OC)c1)CC1CC1	2	5	22	-4	-8
